The campaign covered roughly 1,100 compounds. About 390 (35%) were called active. About 30% were inconclusive and are not listed. Calls follow the shape of the dose curve; as a rule, active = well fitted inhibition curve with a large enough effect; inconclusive = small, poorly fitted or top-dose-only effect; inactive = flat fitted curve, though single readings scatter. Some of the results follow.
Each molecule was assayed against Luciferin 4-monooxygenase (Photinus pyralis) (UniProt P08659) (assay: qHTS of Nrf2 Activators: Hit Validation in Secondary FLuc Assay). Conditions: firefly luciferase inhibition counter-screen, luminescence; series mostly up to 57.5 µM; activity, negative = inhibition: at the top concentration.
Outline: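 Counter-screen on purified firefly luciferase with ATP and D-luciferin at Km concentrations; compounds flagged if they inhibit the enzyme, indicating possible reporter stabilization rather than ARE activation.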
For O=C(OCC(=O)N1CCCC1)c1cc([N+](=O)[O-])ccc1Cl, the “activity, negative = inhibition” value was -1.21% (inactive). In the case of CC1CCCCC1NC(=O)COC(=O)c1c2c(nc3ccccc13)/C(=C/c1ccco1)CC2 (centres undefined), the Potency is reported as 4.78 µM (active). For O=C(Nc1ccccc1F)c1cc(-c2ccco2)nc2ccccc12, the Potency was 10.7 µM (active). For O=C(N/N=C/C(Br)=C/c1ccccc1)c1ccc([N+](=O)[O-])cc1, the “activity, negative = inhibition” value was -28.9% (inactive). For Cc1cc2c(cc1C)N(C(=O)CCl)CC(=O)N2, the “activity, negative = inhibition” value was -9.54% (inactive). With O=C1CC(C(=O)Nc2ccc(Cl)c(Cl)c2)S/C(=N\N=C\c2ccco2)N1 (centres undefined) the “activity, negative = inhibition” value was -21.8% (inactive). In the case of Cc1cc(Br)cn2c(Cc3ccccc3)c(-c3ccco3)nc12, the Potency is reported as 9.53 µM (active). COc1ccccc1NC(=O)c1ncn(-c2ccccc2)n1 was tested, and the Potency was 10.7 µM (active). For N#Cc1c(-c2ccco2)cc(-c2ccccn2)nc1N, the Potency was 12 µM (active). Cc1ccc(-c2nc(NCc3ccco3)c3ccccc3n2)cc1 was tested, and the Potency was 10.7 µM (active). In the case of Cc1ccc(S(=O)(=O)c2nc(S(C)(=O)=O)sc2N2CC(C)OC(C)C2)cc1 (centres undefined), the “activity, negative = inhibition” value is reported as 8.48% (inactive). In the case of O=C1NC(=Nc2ccccc2)S/C1=C\c1ccccc1, the Potency is reported as 7.57 µM (active). c1ccc(Cc2c(-c3ccco3)nc3c4ccccc4ccn23)cc1 was tested, and the Potency was 0.601 µM (active). In the case of COc1cc(/C=N/Nc2nc3ccccc3s2)ccc1OC(=O)c1ccccc1F, the Potency is reported as 5.36 µM (active). With O=C(NC(=S)Nc1cccc2cccnc12)c1cccs1 the Potency was 0.953 µM (active). In the case of Brc1ccc(-c2nnc(-c3cccnc3)c3conc23)cc1, the “activity, negative = inhibition” value is reported as -20.3% (inactive). In the case of COc1nc2ccc(C)cc2cc1-c1noc(-c2ccccc2)n1, the “activity, negative = inhibition” value is reported as -6.47% (inactive). With Cc1cccc(NC(=O)C2CC(=O)N/C(=N/N=C/c3ccco3)S2)c1 (centres undefined) the “activity, negative = inhibition” value was -25.3% (inactive). In the case of CCc1nc(N)c(C#N)c(-c2ccco2)c1C, the “activity, negative = inhibition” value is reported as -17.2% (inactive). In the case of c1ccc(-c2ccc3c(c2)NC(C2Nc4cc(-c5ccccc5)ccc4O2)O3)cc1 (centres undefined), the “activity, negative = inhibition” value is reported as 1.75% (inactive). With O=C(Nc1ccc2ccccc2c1)c1ccc(Br)o1 the Potency was 1.2 µM (active). In the case of COc1ccc(OC)c(NC(=O)C(C#N)=Cc2ccco2)c1, the Potency is reported as 9.53 µM (active). In the case of CC(=O)N(/N=C1\Sc2ccccc2C1=O)c1ccccc1, the Potency is reported as 0.301 µM (active). For O=C(N=Nc1c(O)[nH]c2ccc(Br)cc12)c1ccco1, the Potency was 10.7 µM (active). For COc1ccc(NC(=O)c2ccc([N+](=O)[O-])s2)c([N+](=O)[O-])c1, the “activity, negative = inhibition” value was 2.08% (inactive). With CCOC(=O)c1ccccc1N/C=C/C(=O)c1ccccc1 the Potency was 10.7 µM (active). In the case of O=C(CSc1cccc[n+]1[O-])Nc1cc([N+](=O)[O-])ccc1Cl, the “activity, negative = inhibition” value is reported as -5.19% (inactive). With Cc1ccc2nc(/C(C#N)=C\c3ccc([N+](=O)[O-])o3)[nH]c2c1 the Potency was 8.49 µM (active). With CCN(CC)c1ccc2c(c1)oc(=O)c1c(Cl)cc(=O)oc12 the Potency was 6.01 µM (active). For Cn1c(/N=C(\N)c2ccccc2)nc2ccccc21, the Potency was 1.35 µM (active). For c1coc(-c2cnc3ccccc3n2)c1, the Potency was 2.69 µM (active). With O=C(COC(=O)/C=C/c1ccco1)NCc1ccccc1Cl the “activity, negative = inhibition” value was -23.7% (inactive). With CSc1nc2sc3c(c2c(=O)n1C)CCC(C)C3 (centres undefined) the Potency was 6.01 µM (active). For COc1ccc(/C=C2/CCCC(CN(C)C)C2=O)cc1 (centres undefined), the Potency was 3.38 µM (active). In the case of O=C(/C(C=Nc1cccc(C(F)(F)F)c1)=C(/O)c1ccco1)C(F)(F)F, the Potency is reported as 13.5 µM (active). In the case of O=[N+]([O-])c1cnccc1-n1nnc2ccccc21, the “activity, negative = inhibition” value is reported as 4.14% (inactive). For C1=C(c2ccc(-c3ccccc3)cc2)Nc2ncnn2C1c1ccco1 (centres undefined), the Potency was 10.7 µM (active). With Cc1cc(NC(=S)NC(=O)c2ccco2)c2ccccc2n1 the “activity, negative = inhibition” value was -24.9% (inactive). For CCCn1c(-c2cccs2)nc2nc3ccccc3nc21, the Potency was 12 µM (active). In the case of O=[N+]([O-])c1ccc(Cl)cc1C=NNc1ccccn1, the “activity, negative = inhibition” value is reported as -18.3% (inactive). For CNc1ccc(Br)cc(C(=O)/C=C/c2ccc(Cl)cc2Cl)c1=O, the Potency was 4.78 µM (active). O=C(CC1S/C(=N/N=C/c2ccco2)NC1=O)Nc1ccccc1 (centres undefined) was tested, and the “activity, negative = inhibition” value was -0.127% (inactive). For COc1ccc(Cc2c(-c3ccccc3)nc3c4ccccc4ccn23)c(C)c1, the Potency was 3.01 µM (active). In the case of Cc1cc(C)cc(NC(=O)/C=C/c2ccc([N+](=O)[O-])s2)c1, the “activity, negative = inhibition” value is reported as 1.91% (inactive). In the case of O=C(CN1CCS(=O)(=O)CC1)N/N=C/c1cccc(C(F)(F)F)c1, the “activity, negative = inhibition” value is reported as 5.95% (inactive). In the case of O=C(NC(=S)Nc1ccc(Br)cn1)c1cccs1, the Potency is reported as 0.19 µM (active). For CSc1nc(Oc2ccc(Cl)cc2)c2sccc2n1, the “activity, negative = inhibition” value was 3.01% (inactive). With Fc1cccc(Cc2c(-c3ccco3)nc3ccc(Br)cn23)c1 the Potency was 5.36 µM (active). With O=C(CCS(=O)(=O)c1ccccc1)Nc1nc2ccc(F)cc2s1 the “activity, negative = inhibition” value was -26% (inactive). For O=C(Nc1ccc2c(c1)C(=O)NC2=O)c1cccc(C(F)(F)F)c1, the “activity, negative = inhibition” value was 1.88% (inactive). With O=C(Nc1ccc(OC(F)F)cc1)c1ncc(Cl)c(Cl)c1Cl the “activity, negative = inhibition” value was -17.4% (inactive). With CN1CCN(C(=O)/C=C/c2ccc([N+](=O)[O-])o2)CC1 the “activity, negative = inhibition” value was -3.66% (inactive). With CC(=NNC(=O)CSc1nc2ccccc2o1)c1ccco1 the “activity, negative = inhibition” value was 1.42% (inactive). Cc1nc2nc(-c3ccccc3)nn2c(C)c1Cl was tested, and the Potency was 3.38 µM (active). With Cc1noc(C)c1COc1ccccc1C(=O)NNC(=O)c1ccccc1F the “activity, negative = inhibition” value was -1.09% (inactive). For Cc1cc(Br)ccc1NC(=O)CNC(=O)Cn1ncc(Cl)c(Cl)c1=O, the “activity, negative = inhibition” value was -3.69% (inactive). O=C(Oc1ccccc1/C=C\C(=O)c1cc2ccccc2o1)c1ccccc1 was tested, and the Potency was 1.07 µM (active). For CN(Cc1ccccc1)C(=O)c1ccc([N+](=O)[O-])o1, the “activity, negative = inhibition” value was 1.73% (inactive). In the case of CN1CCCC1CCNc1ccc2c(=O)c3ccccc3oc2c1 (centres undefined), the Potency is reported as 6.75 µM (active). In the case of O=[N+]([O-])c1cncc([N+](=O)[O-])c1Nc1cccc(O)c1, the “activity, negative = inhibition” value is reported as 6.84% (inactive). In the case of COc1c(Cl)cc(C(=O)NCc2ccco2)cc1Cl, the “activity, negative = inhibition” value is reported as 1.36% (inactive). For CC(=O)Nc1ccc(O)c(-c2nc3ccccc3s2)c1, the Potency was 2.13 µM (active). c1ccc(-c2noc(-c3cccnc3)n2)cc1 was tested, and the Potency was 3.01 µM (active). In the case of O=c1c2ccccc2oc2ccc(-c3ccc4cc[nH]c4c3)cc12, the Potency is reported as 0.135 µM (active). In the case of CCn1ncc(Br)c1C(=O)Nc1cc([N+](=O)[O-])ccc1C, the “activity, negative = inhibition” value is reported as -0.338% (inactive). In the case of O=c1cc(/C=C/c2ccccc2)oc2ccccc12, the Potency is reported as 2.13 µM (active). CCOCCCNC(=O)c1ccc(-n2c(-c3ccccc3)cc3c2CCC(C)C3)cc1 (centres undefined) was tested, and the “activity, negative = inhibition” value was 7.91% (inactive). COc1ccc(C(C#N)=C2C=CC(=NO)C=C2)cc1 was tested, and the Potency was 8.49 µM (active). With O=C(Nc1ccccc1)c1cc([N+](=O)[O-])ccc1Cl the “activity, negative = inhibition” value was 7.81% (inactive). For Cc1ccc2cc3c(NC(=O)c4ccco4)nn(C)c3nc2c1, the Potency was 12 µM (active). With CN1c2ccsc2/C(=N/Nc2ccccc2)CS1(=O)=O the Potency was 7.57 µM (active). In the case of COc1ccc(Cl)cc1C(=O)O/N=C(\N)c1ccc(Cl)cc1, the Potency is reported as 9.53 µM (active). With O=[N+]([O-])c1ccccc1/C=N/Nc1nccnc1Cl the Potency was 13.5 µM (active). With CCn1c(=N)n(CC(=O)c2ccco2)c2ccccc21 the “activity, negative = inhibition” value was 5.63% (inactive). O=C(CCCCCCC(=O)Nc1ccccc1)NO was tested, and the “activity, negative = inhibition” value was -18.5% (inactive). With CCn1nc(C)c(Br)c1-c1nc(-c2cccc(C)c2)no1 the “activity, negative = inhibition” value was -25.7% (inactive). With CCOC(=O)c1ccc(NC(=O)c2nc(S(=O)(=O)Cc3ccccc3)ncc2Cl)cc1 the Potency was 1.69 µM (active). With CSc1ccc(C2NN=C(c3ccccc3)S2)cc1 (centres undefined) the Potency was 0.0426 µM (active). COC(=O)c1ccc2nc(-c3cccc(Cl)c3)c(Cc3ccccc3OC)n2c1 was tested, and the Potency was 15.1 µM (active). For c1ccc(CSc2nccc(-c3ccco3)n2)cc1, the Potency was 12 µM (active). For O=C(Nc1cnc2ccccc2c1)c1ccco1, the Potency was 1.35 µM (active). O=C(Nc1ccccc1C(=O)N/N=C/c1ccco1)c1ccc(F)cc1 was tested, and the Potency was 4.78 µM (active). O=[N+]([O-])c1ccccc1S(=O)c1ccccc1[N+](=O)[O-] was tested, and the “activity, negative = inhibition” value was 5.65% (inactive). In the case of O=C(NN/C(=N/S(=O)(=O)c1ccc(Cl)cc1)c1ccccc1)c1cccc(Cl)c1, the Potency is reported as 3.01 µM (active). In the case of Oc1ccc(Br)cc1-c1cc(-c2ccco2)[nH]n1, the Potency is reported as 16.9 µM (active). For O=C(NNC(=O)C12CC3CC(CC(C3)C1)C2)c1cccc([N+](=O)[O-])c1, the “activity, negative = inhibition” value was -24.4% (inactive). In the case of O=Cc1c(Sc2ccccn2)nc2ccccn2c1=O, the “activity, negative = inhibition” value is reported as -11% (inactive). For COc1ccc(NC(=O)C2CC(=O)N/C(=N/N=C/c3ccco3)S2)cc1 (centres undefined), the “activity, negative = inhibition” value was -14.5% (inactive). For CC1Oc2ccccc2OC1C(=O)Nc1ccccn1 (centres undefined), the “activity, negative = inhibition” value was -0.195% (inactive). For O=C(/C=C/c1ccco1)Nc1ccc(Cl)c(-c2nc3cc(Cl)ccc3o2)c1, the Potency was 10.7 µM (active). With CCc1nn2c(-c3ccco3)ccnc2c1-c1ccccc1 the “activity, negative = inhibition” value was 6.51% (inactive). CCc1nc(Nc2cccc(F)c2)c2oc3ccccc3c2n1 was tested, and the “activity, negative = inhibition” value was -22.6% (inactive). In the case of O=C(N/N=C/c1ccco1)Nc1ccccc1, the Potency is reported as 10.7 µM (active). O=[N+]([O-])c1cc(Cl)cc2c1nc(NCCO)c1ccccc12 was tested, and the “activity, negative = inhibition” value was -5.22% (inactive). In the case of O=C(N/N=C/c1ccc(Br)s1)c1cccs1, the Potency is reported as 6.75 µM (active). With Cc1ccc(C(=O)/C=C/c2ccc(-c3ccccc3[N+](=O)[O-])o2)cc1 the Potency was 2.69 µM (active). With O=C(NCc1ccco1)c1cccnc1-c1nc2ccccc2s1 the Potency was 10.7 µM (active). For O=C(Nc1nc2ccsc2c(=O)s1)c1ccco1, the Potency was 10.7 µM (active). For O=C1C(=C2CCc3ccccc32)Cc2ccccc21, the Potency was 0.301 µM (active). For COc1ccc(S(=O)(=O)N2CCN(C(=O)c3ccc([N+](=O)[O-])o3)CC2)cc1, the “activity, negative = inhibition” value was 8.39% (inactive). COc1c(C(=O)Nc2nnc(C3CC3)s2)csc1Cl was tested, and the Potency was 7.57 µM (active). For c1coc(-c2ccnc3nc(-n4cccc4)nn23)c1, the “activity, negative = inhibition” value was -29.9% (inactive). Nn1c(-c2ccccc2)nc2cc(Cl)ccc2c1=O was tested, and the “activity, negative = inhibition” value was -1.21% (inactive). With COc1ccc(N(CCCN2C(=O)c3cccc4cccc(c34)C2=O)C(=O)c2cccc(OC)c2)cc1 the “activity, negative = inhibition” value was 4.49% (inactive). With O=C(Nc1ccc(Br)c(Cl)c1)c1ccco1 the Potency was 5.36 µM (active). For Cc1sc2ncnc(NCc3ccco3)c2c1C, the “activity, negative = inhibition” value was -16.7% (inactive). N#CC1=C(N)Oc2c(ccc3ccccc23)C1c1ccsc1 (centres undefined) was tested, and the Potency was 16.9 µM (active). In the case of Brc1cc(Br)c2nc(-c3cccs3)ccc2c1, the Potency is reported as 3.01 µM (active). For COc1ccc(Cl)cc1C(=O)NC(=S)Nc1nc(C)cc(C)n1, the “activity, negative = inhibition” value was -3.81% (inactive).

— PubChem BioAssay AID651597 (National Center for Advancing Translational Sciences (NCATS), 2012)
% is scaled to controls: 0 for no effect and ±100 for the full control effect; potency is read from the fitted curve at half-maximal effect.
Also: nearly all actives have a fitted effect of over 65% in size.
